Reference: PubChem BioAssay
Results filed as inconclusive are left out. Activity calls are given as the source filed them.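 How the source made its calls, unless noted: active means RAM network inhibition above 8.4% in each of two replicates, 3 SD over the compound average; inconclusive means above 8.4% inhibition in only one replicate; inactive means 8.4% inhibition or less in each replicate.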

Legend:
[1] = S. cerevisiae growth inhibition in permissive medium (OD615), pilot counter-assay for S. cerevisiae lifespan shortening project, permissive growth control (AID 705;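 active means growth inhibition above 25% in both replicates, a cutoff set 3 SD above the mean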); conditions: OD615, 24 h, at 10 µM, stronger effect = higher value
[2] = S. cerevisiae growth inhibition in restrictive medium, OD615, pilot screen, restrictive growth control, yeast lifespan reduction project (AID 706;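 active means growth inhibition above a set limit, 3 SD over mean compound inhibition, in both replicates, cut at about 43% in these data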;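 further: modified DeaD lifespan yeast strain shifted to restrictive glucose medium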); conditions: OD615, 48 h, at 10 µM, stronger effect = higher value
[3] = doxorubicin toxicity protection in MRP-1 cells – H69AR cells, CellTiter-Glo, duplicate, MRP-1 activator project, pilot screen (AID 807;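 active means viability increase at or above a cutoff of the median across tested compounds plus 3 SD, cut at about 8.5% in these data, passing the limit was not always enough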;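 further: compound pretreatment 18-22 h then 72 h combined with doxorubicin; 0% = doxorubicin alone and 100% = vehicle without doxorubicin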); conditions: H69AR viability with doxorubicin, CellTiter-Glo luminescence; at 10 µM; stronger effect = higher value
[4] = viability of HCT116 without oncogenic beta-catenin – human colon tumor cells, pilot screen (AID 823;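 active means cell viability at or below a set limit in both duplicate runs, the limit being the all-compound median minus 4 SD, cut at about 23% in these data, passing the limit was not always enough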;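 further: 0% = wells killed by 20 µM Hyamine and 100% = untreated DMSO cell wells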); conditions: HCT116 beta-catenin knockout viability, CellTiter-Glo, 60 h; at 10 µM; stronger effect = lower value
[5] = viability of PTEN-null HCT116 cells – cell-based, HCT116 clonal line, CellTiter-Glo, pilot screen (AID 824;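 active means viability at or below 27.92% in each of two runs, the all-compound median minus 4 SD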;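 further: 0% = 20 µM Hyamine control and 100% = vehicle cell control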); conditions: HCT116 PTEN-deleted viability, 60 h, at 10 µM, stronger effect = lower value
[6] = RAM pathway blockade in budding yeast – dse1pr::URA3 reporter, 5-FOA selection, pilot screen (AID 869;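 active means inhibition over a set limit, the all-compound mean plus 3 SD, in both replicate runs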;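 further: 0% = DMSO wells with no growth and 100% = 10 µM 1-NA-PP1 with full growth; RAM network block rescues cells from 5-FOA so hits raise OD615 growth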); conditions: S. cerevisiae dse1pr::URA3 5-FOA growth, OD615, 2 d, at 10 µM, stronger effect = higher value
[7] = RAM signaling pathway blockade in yeast – S. cerevisiae, Pdr1DBD-CYC8 efflux-inhibited sensitized strain, primary screen (AID 1298);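 further: 0% = DMSO untreated cells without growth and 100% = 10 µM 1-NA-PP1 full growth; higher means more yeast growth rescued from 5-FOA killing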; conditions: S. cerevisiae cbk1-as DSE1-URA3 strain, 5-FOA growth OD615, 2 d; at 50 µM; stronger effect = higher value
[8] = molecular target: Pantothenate synthetase (Mycobacterium tuberculosis (strain ATCC 25618 / H37Rv)) (UniProt P9WIL5); test: Coupled enzyme confirmation of inhibitors against recombinant Mtb PanC (AID 375; call rule not given here;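 further: 0% = full reaction with vehicle and 100% = no enzyme background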); conditions: coupled enzyme assay; at 10 µM, stronger effect = higher value
[9] = Her2 expression decrease, cell viability multiplex – SKBR3 breast tumor cells, AlphaScreen, ATP viability, primary screen (AID 461;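 active means Her2 level under about 52% in both replicate screens, with viability over 70% of control, limit read from the data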;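 on Her2 level: lower value means less Her2 protein in the cells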;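 on viability: percent of carrier control wells set as 100% viability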); conditions: SKBR3 Her2 protein level, 18-24 h, measured here: SKBR3 viability, ATP luminescence, at 10 µM
[10] = molecular target: Receptor tyrosine-protein kinase erbB-2 (Homo sapiens) (UniProt P04626); test: as above; conditions: 18-24 h, at 10 µM, stronger effect = lower value
[11] = reduced viability of SK-BR-3 breast cancer cells – cell-based, 24 h, human, pilot screen (AID 572;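 active means viability at or below 10% of carrier control in both of two separate runs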;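 further: compound exposure lasted between 18 and 24 h rather than exactly 24 h; 100% = carrier-treated control wells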); conditions: SK-BR-3 viability, CellTiter-Glo luminescence, at 10 µM, stronger effect = lower value
[12] = HUVEC growth inhibition – cell-based, human, primary screen (AID 575;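 active means viability at or below 30% in both replicate assays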;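 further: 100% = median of untreated cell wells with 0.1% DMSO on each plate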); conditions: HUVEC proliferation, CellTiter-Glo luminescence, 72 h; at 10 µM; stronger effect = lower value
[13] = H69AR cell proliferation blockers – human, duplicate replicates, primary screen (AID 580;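 active means viability at or under a set limit in both replicates, limit being median viability minus 3 SD, cut at about 48% in these data, passing the limit was not always enough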;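 further: 100% = mean luminescence of untreated wells and 0% = no signal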); conditions: H69AR lung tumor cells viability, ATP luminescence, 72 h; at 10 µM; stronger effect = lower value
[14] = MRP1 drug-resistance reversers in H69AR cells – cell-based, doxorubicin co-treatment, pilot screen (AID 601;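 active means viability loss from added drug above about 55%, and viability with drug at most 40%, in both replicates, limit read from the data, passing the limit was not always enough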); conditions: CellTiter-Glo, 72 h, at 10 µM; for differential viability (reversal): stronger effect = higher value
[15] = yeast transport mutant growth inhibition pilot in 384-well plates, post-Golgi transport modulator project (AID 636; in the data active means inhibition above about 31%); conditions: absorbance 615 nm, about 18 h, stronger effect = higher value
[16] = growth suppression of yeast trafficking mutant, preliminary HTS, modulators of trafficking downstream of Golgi apparatus project, 1536-format plate, OD 615 nm (AID 637; in the data active means inhibition above about 30%); conditions: yeast transport mutant growth, absorbance 615 nm, 18 h; stronger effect = higher value
[17] = H69AR cells + 2 uM doxorubicin, measured here: viability with 2 uM doxorubicin, stronger effect = lower value
[18] = H69AR cells, compound alone cytotoxicity

Chain of Receptor tyrosine-protein kinase erbB-2 (Homo sapiens) (P04626 whole entry, looked up): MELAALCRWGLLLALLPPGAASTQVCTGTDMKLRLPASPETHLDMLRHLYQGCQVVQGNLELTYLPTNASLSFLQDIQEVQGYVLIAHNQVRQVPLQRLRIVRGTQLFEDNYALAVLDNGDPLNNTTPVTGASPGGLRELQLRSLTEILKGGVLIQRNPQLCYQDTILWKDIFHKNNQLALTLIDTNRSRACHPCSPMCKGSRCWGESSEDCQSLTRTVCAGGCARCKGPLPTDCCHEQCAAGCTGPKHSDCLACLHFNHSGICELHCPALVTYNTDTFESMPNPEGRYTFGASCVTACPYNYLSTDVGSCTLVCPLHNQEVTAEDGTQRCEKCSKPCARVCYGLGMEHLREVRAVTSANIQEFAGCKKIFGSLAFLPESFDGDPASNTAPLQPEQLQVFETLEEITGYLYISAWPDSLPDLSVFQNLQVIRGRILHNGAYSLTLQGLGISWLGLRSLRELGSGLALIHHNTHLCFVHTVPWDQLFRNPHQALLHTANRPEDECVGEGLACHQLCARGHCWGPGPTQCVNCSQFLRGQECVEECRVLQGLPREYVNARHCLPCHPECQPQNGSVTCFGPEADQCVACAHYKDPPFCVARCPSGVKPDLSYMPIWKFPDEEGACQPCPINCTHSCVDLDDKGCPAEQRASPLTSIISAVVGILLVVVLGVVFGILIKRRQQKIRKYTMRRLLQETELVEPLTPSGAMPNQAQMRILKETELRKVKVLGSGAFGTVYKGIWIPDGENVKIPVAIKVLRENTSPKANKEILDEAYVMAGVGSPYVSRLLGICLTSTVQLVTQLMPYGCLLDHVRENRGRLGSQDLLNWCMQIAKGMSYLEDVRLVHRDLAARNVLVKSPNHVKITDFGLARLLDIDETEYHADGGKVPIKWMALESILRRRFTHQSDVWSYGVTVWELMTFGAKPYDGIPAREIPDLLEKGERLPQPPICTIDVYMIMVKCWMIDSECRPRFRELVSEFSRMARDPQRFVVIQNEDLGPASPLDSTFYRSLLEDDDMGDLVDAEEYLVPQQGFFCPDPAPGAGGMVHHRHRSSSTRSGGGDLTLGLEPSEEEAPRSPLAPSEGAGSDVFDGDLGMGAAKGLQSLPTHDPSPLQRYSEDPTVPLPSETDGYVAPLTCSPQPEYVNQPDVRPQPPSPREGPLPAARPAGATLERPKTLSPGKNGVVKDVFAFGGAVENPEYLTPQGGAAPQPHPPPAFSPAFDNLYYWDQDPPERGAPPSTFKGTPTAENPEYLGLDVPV
Chain of Pantothenate synthetase (Mycobacterium tuberculosis (strain ATCC 25618 / H37Rv)) (P9WIL5 whole entry, looked up): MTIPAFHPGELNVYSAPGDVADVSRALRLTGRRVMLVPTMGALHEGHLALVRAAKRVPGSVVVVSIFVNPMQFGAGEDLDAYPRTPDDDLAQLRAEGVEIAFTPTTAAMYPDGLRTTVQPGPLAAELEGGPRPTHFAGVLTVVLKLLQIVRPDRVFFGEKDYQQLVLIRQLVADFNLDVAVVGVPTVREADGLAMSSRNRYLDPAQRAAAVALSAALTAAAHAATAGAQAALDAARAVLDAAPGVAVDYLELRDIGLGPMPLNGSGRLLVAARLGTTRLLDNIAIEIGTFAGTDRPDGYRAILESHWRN

CCC(=O)N1CC(=O)Nc2ccc(F)cc2C1c1ccccc1 (configuration not stated)
inactive: growth inhibition [1] -9.43% | growth inhibition [2] -11.4% | viability increase [3] -1% | viability [4] 92.2% | viability [5] 90.9% | inhibition [6] 2.25% | RAM network inhibition [7] 3.64%

CCCCCCOc1ccc(CN2CCN(C)CC2)cc1
83.5%: viability [9]
77.2%: viability [14, 18]
inactive: inhibition [8] 0% | Her2 level [10] 87% | viability [11] 83.5% | viability [12] 61.5% | viability [13] 77.2% | differential viability (reversal) ([14]; H69AR cells + 2 uM doxorubicin) 6.76% | inhibition [15] -5.06% | inhibition [16] 3.44% | growth inhibition [1] -13.5% | growth inhibition [2] -20.8% | viability increase [3] -5.38% | viability [4] 47.7% | viability [5] 49% | inhibition [6] -0.45% | RAM network inhibition [7] 0.09%
70.5%: viability [14, 17]

Cc1cc(Br)ccc1N1C(=O)CC(=O)NC1=O
inactive: growth inhibition [1] -12.1% | growth inhibition [2] 7.12% | viability increase [3] -0.25% | viability [4] 93.4% | viability [5] 95.3% | inhibition [6] 0.535% | RAM network inhibition [7] 0.67%

O=C(C(Cc1ccccc1)NS(=O)(=O)c1ccc(F)cc1)N1CCC2(CC1)OCCO2 (configuration not stated)
79%: viability [14, 18]
inactive: inhibition [8] 0% | viability [11] 95% | viability [12] 94.2% | viability [13] 79% | differential viability (reversal) ([14]; H69AR cells + 2 uM doxorubicin) 15.6% | inhibition [15] -0.13% | inhibition [16] -0.16% | growth inhibition [1] -6.55% | growth inhibition [2] -17.2% | viability increase [3] -3.5% | viability [4] 95.4% | viability [5] 93.5% | inhibition [6] -0.725% | RAM network inhibition [7] 0.31%
63.4%: viability [14, 17]

CN1C(=O)C(Cc2cccc3ccccc23)C(=O)N(C)C1=O
92.4%: viability [14, 17]
73.5%: viability [9]
85.2%: viability [14, 18]
inactive: inhibition [8] 6% | Her2 level [10] 94% | viability [11] 73.5% | viability [12] 95.4% | viability [13] 85.2% | differential viability (reversal) ([14]; H69AR cells + 2 uM doxorubicin) -7.14% | inhibition [15] -5.81% | inhibition [16] 0.98% | growth inhibition [1] -20.9% | growth inhibition [2] -4.64% | viability increase [3] -2.39% | viability [4] 92.5% | viability [5] 89.7% | inhibition [6] 0.305% | RAM network inhibition [7] 1.47%

CN1CCN(c2nc3ccccc3c(=O)n2-c2ccccc2)CC1
86.3%: viability [14, 18]
inactive: inhibition [8] 0% | Her2 level [10] 104% | viability [11] 98.5% | viability [12] 79.9% | viability [13] 86.3% | differential viability (reversal) ([14]; H69AR cells + 2 uM doxorubicin) -3.29% | inhibition [15] 0.64% | inhibition [16] -1.17% | growth inhibition [1] -13.4% | growth inhibition [2] -1.59% | viability increase [3] -2.67% | viability [4] 98.1% | viability [5] 99.3% | inhibition [6] 2.02% | RAM network inhibition [7] 1.34%
89.6%: viability [14, 17]
98.5%: viability [9]

CC(C)CC1C(C#N)=C(N)Oc2c1c(=O)oc1ccccc21 (configuration not stated)
inactive: growth inhibition [1] -12.7% | growth inhibition [2] -16.4% | viability increase [3] -0.17% | viability [4] 102% | viability [5] 99.8% | inhibition [6] 1.71% | RAM network inhibition [7] 8.07%

Cc1cccc(N2CCc3c2nc2ccccc2c3N)c1
84.5%: viability [9]
inactive: inhibition [8] 0% | Her2 level [10] 86% | viability [11] 84.5% | differential viability (reversal) ([14]; H69AR cells + 2 uM doxorubicin) -14.1% | inhibition [15] -2.53% | inhibition [16] 7.67% | growth inhibition [1] -1.63% | growth inhibition [2] -0.635% | viability increase [3] -6.21% | viability [4] 36.4% | viability [5] 44.5% | inhibition [6] 3.02% | RAM network inhibition [7] 4.96%
63.9%: viability [14, 17]
49.8%: viability [14, 18]

CN(C)c1ccc(CN2CC=C(c3ccc(F)cc3)CC2)cc1
inactive: growth inhibition [1] -15.2% | growth inhibition [2] -10.7% | viability increase [3] -2.99% | viability [4] 86.6% | viability [5] 96.5% | inhibition [6] 1.31% | RAM network inhibition [7] 1.92%

c1ccc(C2NCc3ccccc3-n3cccc32)cc1 (configuration not stated)
78.4%: viability [14, 17]
inactive: inhibition [8] 0% | Her2 level [10] 93.5% | viability [11] 86% | viability [12] 104% | viability [13] 84.2% | differential viability (reversal) ([14]; H69AR cells + 2 uM doxorubicin) 5.83% | inhibition [15] -4.53% | inhibition [16] 1.67% | growth inhibition [1] -19% | growth inhibition [2] -22.7% | viability increase [3] -3.44% | viability [4] 68.2% | viability [5] 78.5% | inhibition [6] 2.53% | RAM network inhibition [7] 2.46%
84.2%: viability [14, 18]
86%: viability [9]

CC(=O)Nc1ccc(OC(=O)c2ccccc2N)cc1
99.3%: viability [14, 18]
90.1%: viability [14, 17]
100%: viability [9]
inactive: inhibition [8] 0% | Her2 level [10] 118% | viability [11] 100% | viability [12] 93.5% | viability [13] 99.3% | differential viability (reversal) ([14]; H69AR cells + 2 uM doxorubicin) 9.29% | inhibition [15] -0.13% | inhibition [16] -9.5% | growth inhibition [1] -7.19% | growth inhibition [2] -9.05% | viability increase [3] 1.42% | viability [4] 107% | viability [5] 102% | inhibition [6] 1.02% | RAM network inhibition [7] 0.27%

CC1CCCCN1CC(=O)c1ccc2cc[nH]c2c1 (configuration not stated)
inactive: growth inhibition [1] -4.76% | growth inhibition [2] 3.28% | viability increase [3] -2.48% | viability [4] 98.1% | viability [5] 89.4% | inhibition [6] 1.31% | RAM network inhibition [7] 2.76%
